Results: the supplement of paper PMC10849652
Targets with a hit are over-represented here; the source holds about 8,800 in all. About 0.5% of all pairs of compound and target were hits.

What was measured:
Experiment in all cases: log2 fold change, soluble protein after heating vs DMSO (PISA); higher = thermal stabilisation; K562 lysate, 10 uM; active = over 0.2 and 3.5 SD of the protein, either way, in both replicates (recomputed)
alvocidib = compound: CN1CC[C@H](c2c(O)cc(O)c3c(=O)cc(-c4ccccc4Cl)oc23)[C@H](O)C1 [alvocidib]
Outline: (§1)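 Pellets of K562 cells were dounce-homogenised in PBS pH 7.4 with 1 mM MgCl2, and the crude extract was held at 1 mg/mL protein for a 30 min treatment with 10 μM compound. Aliquots were heated for 3 min over 48°C-58°C and pooled before NP-40 was added to 0.5% at 4°C. The supernatant from 21,000xg for 90 min was quantified by TMTpro 16plex LC-MS/MS with channel sums equalised. Values are reported from duplicates as log-two fold change in thermal stability relative to solvent controls.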

Tubastatin A = compound: CN1CCc2c(c3ccccc3n2Cc2ccc(C(=O)NO)cc2)C1 [Tubastatin A]
Outline: as §1

[1] = compound: CNC(=O)C1=CC=CC=C1NC2=NC(=NC=C2Cl)NC3=C(C=C(C=C3)N4CCOCC4)OC
Outline: as §1

defactinib = compound: CNC(=O)c1ccc(Nc2ncc(C(F)(F)F)c(NCc3nccnc3N(C)S(C)(=O)=O)n2)cc1 [defactinib]
Outline: as §1

[2] = compound: CNc1nc(-c2ccc3c(N)n[nH]c3c2)cc(N2C[C@@H](C(=O)NC3CCCCC3)CC[C@H]2C)n1
Outline: as §1

encorafenib = compound: COC(=O)N[C@@H](C)CNc1nccc(-c2cn(C(C)C)nc2-c2cc(Cl)cc(NS(C)(=O)=O)c2F)n1 [encorafenib]
Outline: as §1

[3] = compound: COC(=O)[C@H](CCSC)NC(=O)C1=C(C=C(C=C1)NC[C@H](CS)N)C2=CC=CC=C2
Outline: as §1

alisertib = compound: COc1cc(Nc2ncc3c(n2)-c2ccc(Cl)cc2C(c2c(F)cccc2OC)=NC3)ccc1C(=O)O [alisertib]
Outline: as §1

[4] = compound: COc1cc2nc(-c3cc(F)ccc3O)nc(N[C@@H]3CNC[C@H]3C(C)(C)O)c2cc1OC
Outline: as §1

gefitinib = compound: COc1cc2ncnc(Nc3ccc(F)c(Cl)c3)c2cc1OCCCN1CCOCC1 [gefitinib]
Outline: as §1

lapatinib = compound: CS(=O)(=O)CCNCc1ccc(-c2ccc3ncnc(Nc4ccc(OCc5cccc(F)c5)c(Cl)c4)c3c2)o1 [lapatinib]
Outline: as §1

pictilisib = compound: CS(=O)(=O)N1CCN(Cc2cc3nc(-c4cccc5[nH]ncc45)nc(N4CCOCC4)c3s2)CC1 [pictilisib]
Outline: as §1

crizotinib = compound: C[C@@H](Oc1cc(-c2cnn(C3CCNCC3)c2)cnc1N)c1c(Cl)ccc(F)c1Cl [crizotinib]
Outline: as §1

[5] = compound: C[C@H](C1=CC=C(C=C1)C(=O)NC2=C3C=CNC3=NC=C2)N
Outline: as §1

duvelisib = compound: C[C@H](Nc1ncnc2nc[nH]c12)c1cc2cccc(Cl)c2c(=O)n1-c1ccccc1 [duvelisib]
Outline: as §1

gandotinib = compound: Cc1cc(Nc2cc(CN3CCOCC3)c3nc(C)c(Cc4ccc(Cl)cc4F)n3n2)n[nH]1 [gandotinib]
Outline: as §1

tozasertib = compound: Cc1cc(Nc2cc(N3CCN(C)CC3)nc(Sc3ccc(NC(=O)C4CC4)cc3)n2)n[nH]1 [tozasertib]
Outline: as §1

doramapimod = compound: Cc1ccc(-n2nc(C(C)(C)C)cc2NC(=O)Nc2ccc(OCCN3CCOCC3)c3ccccc23)cc1 [doramapimod]
Outline: as §1

bafetinib = compound: Cc1ccc(NC(=O)c2ccc(CN3CC[C@H](N(C)C)C3)c(C(F)(F)F)c2)cc1Nc1nccc(-c2cncnc2)n1 [bafetinib]
Outline: as §1

[6] = compound: Cc1cccc(CC(=O)N2CCc3c2ccc(-c2cn(C)c4ncnc(N)c24)c3F)n1
Outline: as §1

Measured: log2 fold change

CKM (UniProt P06732)
UniProt P06732, sequence (P06732 whole entry, looked up): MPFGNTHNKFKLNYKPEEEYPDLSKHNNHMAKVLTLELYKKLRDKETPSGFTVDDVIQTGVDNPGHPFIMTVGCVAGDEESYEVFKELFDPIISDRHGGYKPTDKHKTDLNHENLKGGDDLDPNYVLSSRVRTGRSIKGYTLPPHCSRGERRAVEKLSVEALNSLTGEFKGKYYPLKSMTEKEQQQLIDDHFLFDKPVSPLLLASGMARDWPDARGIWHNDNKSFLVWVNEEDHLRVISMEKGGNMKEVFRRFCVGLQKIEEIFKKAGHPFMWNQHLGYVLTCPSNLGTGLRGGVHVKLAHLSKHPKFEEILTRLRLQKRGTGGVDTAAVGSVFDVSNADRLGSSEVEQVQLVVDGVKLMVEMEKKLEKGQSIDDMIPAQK
inactive: alvocidib -0.126 | Tubastatin A -0.091 | [1] -0.049 | defactinib -0.033 | [2] -0.037 | encorafenib 0.016 | [3] 0.026 | alisertib -0.015 | [4] 0.031 | gefitinib -0.065 | lapatinib -0.041 | pictilisib -0.035 | crizotinib -0.13 | duvelisib 0.087 | gandotinib 0.096 | tozasertib -0.078 | doramapimod -0.019 | bafetinib -0.023 | [6] 0.113
active: [5] -0.431

CXXC1 isoform 2 (UniProt Q9P0U4)
UniProt Q9P0U4, sequence (Q9P0U4 whole entry, looked up): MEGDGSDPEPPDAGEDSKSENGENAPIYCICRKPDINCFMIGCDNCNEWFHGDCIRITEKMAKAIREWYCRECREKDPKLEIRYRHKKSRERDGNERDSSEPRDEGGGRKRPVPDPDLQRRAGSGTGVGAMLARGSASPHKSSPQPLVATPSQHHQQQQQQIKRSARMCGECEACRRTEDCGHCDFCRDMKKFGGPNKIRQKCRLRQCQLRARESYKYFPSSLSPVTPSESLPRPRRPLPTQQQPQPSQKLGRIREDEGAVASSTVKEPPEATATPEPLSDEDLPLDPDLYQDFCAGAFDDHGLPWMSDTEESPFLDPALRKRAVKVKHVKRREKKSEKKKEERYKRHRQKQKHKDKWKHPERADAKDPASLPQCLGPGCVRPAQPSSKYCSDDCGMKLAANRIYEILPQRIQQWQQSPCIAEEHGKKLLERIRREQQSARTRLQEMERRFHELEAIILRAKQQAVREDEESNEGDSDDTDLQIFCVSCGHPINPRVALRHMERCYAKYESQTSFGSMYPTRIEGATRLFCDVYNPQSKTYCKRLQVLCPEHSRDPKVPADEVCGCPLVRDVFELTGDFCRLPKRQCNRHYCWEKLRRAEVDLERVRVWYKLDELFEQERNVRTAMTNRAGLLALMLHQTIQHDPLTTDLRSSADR
active: [2] 0.468
inactive: alvocidib -0.003 | Tubastatin A -0.138 | [1] -0.021 | defactinib -0.004 | encorafenib -0.032 | [3] 0.152 | alisertib 0.069 | [4] 0.068 | gefitinib 0.015 | lapatinib -0.024 | pictilisib 0.107 | crizotinib -0.089 | [5] 0.058 | duvelisib 0.154 | gandotinib -0.046 | tozasertib -0.028 | doramapimod 0.018 | bafetinib -0.047 | [6] 0.005

CSNK2A2 (UniProt P19784)
UniProt P19784, sequence (P19784 whole entry, looked up): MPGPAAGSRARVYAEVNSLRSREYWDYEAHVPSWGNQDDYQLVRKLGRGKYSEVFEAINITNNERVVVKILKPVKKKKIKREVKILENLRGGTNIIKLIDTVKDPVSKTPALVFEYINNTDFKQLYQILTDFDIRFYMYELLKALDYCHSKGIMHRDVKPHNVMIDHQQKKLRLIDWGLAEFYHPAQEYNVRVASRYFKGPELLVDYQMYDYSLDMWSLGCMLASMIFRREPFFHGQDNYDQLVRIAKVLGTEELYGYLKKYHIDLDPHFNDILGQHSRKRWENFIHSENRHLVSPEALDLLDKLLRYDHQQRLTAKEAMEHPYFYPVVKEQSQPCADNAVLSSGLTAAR
inactive: alvocidib 0.101 | Tubastatin A -0.059 | [1] 0.321 | defactinib 0.172 | [2] -0.022 | encorafenib -0.047 | [3] 0.012 | alisertib 0.078 | [4] 0.135 | gefitinib 0.004 | lapatinib -0.116 | pictilisib 0.057 | crizotinib -0.071 | [5] 0.099 | duvelisib -0.02 | gandotinib -0.1 | tozasertib -0.035 | doramapimod -0.015 | bafetinib 0.009 | [6] -0.041

DERA (UniProt Q9Y315)
UniProt Q9Y315, sequence (Q9Y315 whole entry, looked up): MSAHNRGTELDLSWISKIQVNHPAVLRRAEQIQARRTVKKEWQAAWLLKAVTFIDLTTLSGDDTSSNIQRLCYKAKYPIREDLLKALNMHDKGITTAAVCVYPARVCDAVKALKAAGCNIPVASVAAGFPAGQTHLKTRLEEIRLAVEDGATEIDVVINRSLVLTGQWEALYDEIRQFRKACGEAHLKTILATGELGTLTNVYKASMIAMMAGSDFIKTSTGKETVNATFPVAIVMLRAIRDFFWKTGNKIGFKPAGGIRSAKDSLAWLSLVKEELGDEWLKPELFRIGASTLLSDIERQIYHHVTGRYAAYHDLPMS
inactive: alvocidib 0.121 | Tubastatin A 0.018 | [1] 0.033 | defactinib -0.003 | [2] 0.085 | encorafenib -0.005 | [3] -0.053 | alisertib -0.059 | [4] -0.01 | gefitinib 0.087 | lapatinib -0.002 | pictilisib -0.028 | crizotinib -0.015 | duvelisib -0.004 | gandotinib -0.072 | tozasertib -0.028 | doramapimod -0.001 | bafetinib 0.012 | [6] -0.132
active: [5] 0.732

CTNND1 isoform 3 (UniProt O60716)
UniProt O60716, sequence (O60716 whole entry, looked up): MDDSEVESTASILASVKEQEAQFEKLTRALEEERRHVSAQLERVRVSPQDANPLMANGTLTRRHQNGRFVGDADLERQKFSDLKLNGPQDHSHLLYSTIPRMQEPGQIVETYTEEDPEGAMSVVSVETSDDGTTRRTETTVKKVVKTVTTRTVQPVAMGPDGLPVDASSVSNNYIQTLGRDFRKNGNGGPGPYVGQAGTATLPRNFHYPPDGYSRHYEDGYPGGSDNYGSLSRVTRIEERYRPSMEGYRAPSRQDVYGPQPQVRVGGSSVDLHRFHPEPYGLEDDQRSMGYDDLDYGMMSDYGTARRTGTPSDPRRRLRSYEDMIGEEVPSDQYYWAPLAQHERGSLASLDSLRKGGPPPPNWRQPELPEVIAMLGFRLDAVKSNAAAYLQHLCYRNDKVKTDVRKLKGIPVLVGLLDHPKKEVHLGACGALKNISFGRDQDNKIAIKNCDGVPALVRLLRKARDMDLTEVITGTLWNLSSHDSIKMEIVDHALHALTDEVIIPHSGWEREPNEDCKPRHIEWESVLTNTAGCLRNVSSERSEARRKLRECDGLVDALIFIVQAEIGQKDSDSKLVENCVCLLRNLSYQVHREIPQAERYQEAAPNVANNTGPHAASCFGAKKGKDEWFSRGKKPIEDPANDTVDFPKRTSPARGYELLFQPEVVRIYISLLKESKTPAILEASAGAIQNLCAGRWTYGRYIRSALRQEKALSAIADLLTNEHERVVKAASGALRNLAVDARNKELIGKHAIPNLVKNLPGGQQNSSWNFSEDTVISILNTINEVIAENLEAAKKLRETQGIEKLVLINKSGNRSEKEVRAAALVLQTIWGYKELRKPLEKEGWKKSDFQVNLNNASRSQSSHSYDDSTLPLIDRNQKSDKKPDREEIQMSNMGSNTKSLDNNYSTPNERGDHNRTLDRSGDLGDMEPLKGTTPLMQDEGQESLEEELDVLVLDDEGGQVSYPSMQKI
inactive: alvocidib -0.02 | Tubastatin A -0.159 | [1] 0.019 | defactinib 0.045 | [2] -0.04 | encorafenib 0.013 | [3] 0.174 | alisertib 0.026 | [4] 0.006 | gefitinib -0.023 | lapatinib -0.019 | pictilisib -0.047 | crizotinib -0.039 | [5] -0.006 | duvelisib 0.008 | gandotinib -0.001 | tozasertib 0.002 | doramapimod 0.007 | bafetinib -0.025 | [6] 0.04

COTL1 (UniProt Q14019)
UniProt Q14019, sequence (Q14019 whole entry, looked up): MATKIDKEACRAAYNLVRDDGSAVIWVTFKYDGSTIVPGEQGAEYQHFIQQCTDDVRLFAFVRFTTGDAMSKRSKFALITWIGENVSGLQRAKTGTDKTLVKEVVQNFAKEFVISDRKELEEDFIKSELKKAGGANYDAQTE
inactive: alvocidib 0.021 | Tubastatin A 0.004 | [1] -0.021 | defactinib -0.04 | [2] -0.008 | encorafenib -0.033 | [3] -0.029 | alisertib -0.009 | [4] -0.001 | gefitinib -0.002 | lapatinib 0.007 | pictilisib 0.016 | crizotinib 0.045 | [5] 0.245 | duvelisib -0.009 | gandotinib -0.062 | tozasertib 0.024 | doramapimod -0.044 | bafetinib 0.102 | [6] -0.122

CPT1A (UniProt P50416)
UniProt P50416, sequence (P50416 whole entry, looked up): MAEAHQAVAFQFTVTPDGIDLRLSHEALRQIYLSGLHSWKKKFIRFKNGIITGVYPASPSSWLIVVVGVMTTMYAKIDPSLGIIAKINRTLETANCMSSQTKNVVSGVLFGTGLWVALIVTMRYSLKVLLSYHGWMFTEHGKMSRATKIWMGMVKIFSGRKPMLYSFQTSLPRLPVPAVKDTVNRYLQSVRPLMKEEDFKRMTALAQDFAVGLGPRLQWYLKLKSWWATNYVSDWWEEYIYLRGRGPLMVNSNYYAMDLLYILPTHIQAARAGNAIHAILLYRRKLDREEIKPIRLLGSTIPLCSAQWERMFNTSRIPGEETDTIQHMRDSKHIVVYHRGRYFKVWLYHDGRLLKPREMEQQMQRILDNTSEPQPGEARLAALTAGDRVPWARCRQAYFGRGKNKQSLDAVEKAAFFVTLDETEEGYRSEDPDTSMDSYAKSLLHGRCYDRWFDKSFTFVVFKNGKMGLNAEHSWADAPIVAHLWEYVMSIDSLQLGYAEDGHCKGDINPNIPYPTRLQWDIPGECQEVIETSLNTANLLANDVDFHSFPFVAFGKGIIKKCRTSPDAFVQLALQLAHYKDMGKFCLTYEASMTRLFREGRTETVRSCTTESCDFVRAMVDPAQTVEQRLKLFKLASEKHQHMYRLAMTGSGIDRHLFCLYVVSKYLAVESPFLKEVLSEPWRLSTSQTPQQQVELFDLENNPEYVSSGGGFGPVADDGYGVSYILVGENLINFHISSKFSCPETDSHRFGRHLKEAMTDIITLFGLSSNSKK
inactive: Tubastatin A 0.261 | [1] 0.004 | defactinib -0.053 | [2] 0.113 | encorafenib 0.036 | [3] 0.078 | alisertib -0.014 | [4] -0.051 | gefitinib 0.031 | lapatinib 0.013 | pictilisib 0.014 | crizotinib 0.114 | [5] 0.009 | duvelisib 0.021 | gandotinib 0.057 | tozasertib 0.037 | doramapimod 0.038 | bafetinib -0.056 | [6] -0.027
active: alvocidib 0.407

CSK (UniProt P41240)
UniProt P41240, sequence (P41240 whole entry, looked up): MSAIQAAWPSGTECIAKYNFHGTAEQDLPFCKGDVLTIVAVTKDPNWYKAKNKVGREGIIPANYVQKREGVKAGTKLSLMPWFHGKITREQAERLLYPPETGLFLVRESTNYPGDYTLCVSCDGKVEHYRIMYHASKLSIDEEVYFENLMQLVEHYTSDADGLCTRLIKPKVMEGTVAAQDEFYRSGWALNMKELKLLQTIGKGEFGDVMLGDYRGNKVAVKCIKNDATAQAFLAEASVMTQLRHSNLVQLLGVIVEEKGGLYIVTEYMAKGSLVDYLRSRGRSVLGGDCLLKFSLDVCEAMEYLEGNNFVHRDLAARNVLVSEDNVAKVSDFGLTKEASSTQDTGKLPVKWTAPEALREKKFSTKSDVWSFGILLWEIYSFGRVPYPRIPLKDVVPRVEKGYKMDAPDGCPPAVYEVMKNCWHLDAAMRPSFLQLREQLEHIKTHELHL
inactive: alvocidib 0.076 | Tubastatin A -0.088 | [1] 0.262 | defactinib 0.068 | [2] -0.027 | encorafenib -0.026 | [3] -0.063 | alisertib 0.072 | [4] -0.008 | gefitinib -0.01 | lapatinib -0.022 | pictilisib -0.017 | crizotinib 0.259 | [5] -0.075 | duvelisib -0.026 | gandotinib 0.377 | tozasertib 0.098 | doramapimod -0.005 | bafetinib 0.41 | [6] 0

DPM1 (UniProt O60762)
UniProt O60762, sequence (O60762 whole entry, looked up): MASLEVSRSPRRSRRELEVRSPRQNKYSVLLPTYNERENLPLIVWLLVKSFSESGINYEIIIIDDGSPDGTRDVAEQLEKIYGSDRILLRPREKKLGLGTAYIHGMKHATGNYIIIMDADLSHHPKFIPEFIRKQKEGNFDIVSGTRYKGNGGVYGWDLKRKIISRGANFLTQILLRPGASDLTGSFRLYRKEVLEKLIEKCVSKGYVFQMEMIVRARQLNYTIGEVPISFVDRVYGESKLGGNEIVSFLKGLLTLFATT
inactive: alvocidib 0.084 | Tubastatin A 0.055 | [1] -0.005 | defactinib 0.037 | [2] 0.041 | encorafenib 0.01 | [3] 0.083 | alisertib 0.047 | [4] 0.013 | gefitinib -0.041 | lapatinib -0.003 | pictilisib 0.009 | crizotinib 0.009 | [5] 0.028 | duvelisib -0.018 | gandotinib -0.097 | tozasertib -0.014 | doramapimod -0.046 | bafetinib -0.061 | [6] 0.061

CSPP1 (UniProt Q1MSJ5)
inactive: alvocidib -0.031 | Tubastatin A -0.03 | [1] -0.028 | defactinib -0.086 | [2] 0.095 | encorafenib 0.119 | [3] -0.195 | alisertib 0.027 | [4] 0.218 | gefitinib -0.054 | lapatinib -0.103 | pictilisib -0.176 | crizotinib 0.013 | [5] 0.031 | duvelisib -0.089 | gandotinib 0.056 | tozasertib -0.04 | doramapimod 0.018 | bafetinib -0.013 | [6] -0.002

DOK1 (UniProt Q99704)
UniProt Q99704, sequence (Q99704 whole entry, looked up): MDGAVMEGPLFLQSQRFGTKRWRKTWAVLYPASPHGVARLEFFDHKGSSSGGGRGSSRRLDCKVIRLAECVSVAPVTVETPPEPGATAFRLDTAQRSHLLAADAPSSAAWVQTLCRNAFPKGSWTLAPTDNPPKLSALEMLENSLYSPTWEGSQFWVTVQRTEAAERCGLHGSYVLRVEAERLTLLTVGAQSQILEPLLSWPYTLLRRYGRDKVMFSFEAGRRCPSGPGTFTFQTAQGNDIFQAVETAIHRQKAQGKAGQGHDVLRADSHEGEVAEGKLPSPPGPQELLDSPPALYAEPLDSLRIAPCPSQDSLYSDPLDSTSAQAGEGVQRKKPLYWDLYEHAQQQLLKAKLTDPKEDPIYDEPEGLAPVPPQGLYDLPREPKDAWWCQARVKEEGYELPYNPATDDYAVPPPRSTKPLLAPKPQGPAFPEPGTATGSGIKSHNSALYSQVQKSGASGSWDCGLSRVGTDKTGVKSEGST
inactive: alvocidib -0.02 | Tubastatin A -0.135 | [1] 0.059 | defactinib 0.059 | [2] -0.005 | encorafenib -0.007 | [3] 0.044 | alisertib 0.082 | [4] 0.071 | gefitinib -0.102 | lapatinib 0.01 | pictilisib -0.026 | crizotinib 0.007 | [5] -0.056 | duvelisib -0.002 | gandotinib 0.042 | tozasertib 0.008 | doramapimod 0.044 | bafetinib -0.006 | [6] -0.001

CORO1A (UniProt P31146)
inactive: alvocidib 0 | Tubastatin A -0.02 | [1] 0.013 | defactinib -0.034 | [2] 0.037 | encorafenib -0.051 | [3] 0.144 | alisertib -0.018 | [4] -0.021 | gefitinib -0.037 | lapatinib -0.018 | pictilisib -0.058 | crizotinib -0.008 | [5] -0.069 | duvelisib 0.038 | gandotinib 0.037 | tozasertib 0.089 | doramapimod 0.009 | bafetinib -0.028 | [6] -0.001

CHML (UniProt P26374)
inactive: alvocidib -0.019 | Tubastatin A 0.008 | [1] -0.004 | defactinib -0.025 | [2] 0.002 | encorafenib 0.003 | [3] 0.005 | alisertib 0.014 | [4] 0.011 | gefitinib 0.012 | lapatinib -0.006 | pictilisib -0.003 | crizotinib 0.022 | [5] -0.012 | duvelisib 0.006 | gandotinib 0.013 | tozasertib -0.004 | doramapimod -0.025 | bafetinib 0.094 | [6] 0.004

COPZ1 isoform 4 (UniProt P61923)
UniProt P61923, sequence (P61923 whole entry, looked up): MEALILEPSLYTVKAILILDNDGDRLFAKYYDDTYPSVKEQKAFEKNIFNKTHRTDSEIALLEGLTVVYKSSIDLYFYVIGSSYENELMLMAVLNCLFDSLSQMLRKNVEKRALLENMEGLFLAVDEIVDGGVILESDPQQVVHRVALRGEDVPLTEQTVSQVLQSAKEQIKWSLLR
inactive: alvocidib 0.084 | Tubastatin A 0.055 | [1] 0.081 | defactinib 0.166 | [2] -0.093 | encorafenib -0.011 | [3] -0.049 | alisertib 0.045 | [4] -0.077 | gefitinib -0.142 | lapatinib 0.161 | pictilisib 0.062 | crizotinib 0.09 | [5] 0.083 | duvelisib -0.022 | gandotinib -0.066 | tozasertib 0.028 | doramapimod -0.044 | bafetinib -0.048 | [6] -0.088

CHEK2 (UniProt O96017)
active: [1] 0.207
inactive: alvocidib 0.093 | Tubastatin A -0.007 | defactinib 0.022 | [2] -0.085 | encorafenib -0.022 | [3] 0.092 | alisertib 0 | [4] -0.052 | gefitinib 0.09 | lapatinib 0.08 | pictilisib -0.012 | crizotinib 0.069 | [5] -0.011 | duvelisib 0.002 | gandotinib -0.019 | tozasertib 0.039 | doramapimod 0.018 | bafetinib -0.046 | [6] -0.008

DMAC2L (UniProt Q99766)
inactive: alvocidib 0.029 | Tubastatin A 0 | [1] -0.056 | defactinib 0.022 | [2] 0.018 | encorafenib 0.016 | alisertib 0.074 | [4] 0.031 | gefitinib 0.061 | lapatinib -0.021 | pictilisib -0.036 | crizotinib 0.012 | [5] -0.048 | duvelisib -0.037 | gandotinib 0.047 | tozasertib 0.087 | doramapimod 0.002 | bafetinib 0.009 | [6] 0.1
active: [3] -1.03
